Source: PubChem BioAssay (National Center for Advancing Translational Sciences (NCATS))
L3MBTL1 inh – inhibitors of human L3MBTL1. Q9Y468. AlphaScreen L3MBTL1–H3K9me1 peptide binding. Potency, µM (top dose mostly 57.1 µM), actives largely listed as inhibitors. 230,000 tested, 0.66% active; also: nearly all actives have a fitted effect of over 60% in size
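AlphaScreen proximity signal between nickel-chelate acceptor and streptavidin donor beads (final 10 ug/mL) reports binding of 50 nM L3MBTL1 to 75 nM biotin-H3 K9me1 peptide; complex incubated with compounds 30 min at room temperature; cefsulodin titration as control.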
BLM inh – Bloom syndrome helicase (human) inhibition; P54132; 350,000 tested, 0.2% active; recombinant BLM DNA unwinding, fluorescence dequenching; Potency, µM (titrated, usually from 56.1 µM), usual class: inhibitors; also: nearly all actives have a fitted effect of over 35% in size
TDP1 block – inhibitors of human tyrosyl-DNA phosphodiesterase TDP1 | AID 485290 | 350,000 tested, 0.28% active | recombinant TDP1, AlphaScreen DNA substrate cleavage | Potency, µM (highest dose often 130 µM), most hits filed as inhibitors; also: nearly all actives have a fitted effect of over 40% in size
Target sequence (Q9NUW8 whole entry, looked up): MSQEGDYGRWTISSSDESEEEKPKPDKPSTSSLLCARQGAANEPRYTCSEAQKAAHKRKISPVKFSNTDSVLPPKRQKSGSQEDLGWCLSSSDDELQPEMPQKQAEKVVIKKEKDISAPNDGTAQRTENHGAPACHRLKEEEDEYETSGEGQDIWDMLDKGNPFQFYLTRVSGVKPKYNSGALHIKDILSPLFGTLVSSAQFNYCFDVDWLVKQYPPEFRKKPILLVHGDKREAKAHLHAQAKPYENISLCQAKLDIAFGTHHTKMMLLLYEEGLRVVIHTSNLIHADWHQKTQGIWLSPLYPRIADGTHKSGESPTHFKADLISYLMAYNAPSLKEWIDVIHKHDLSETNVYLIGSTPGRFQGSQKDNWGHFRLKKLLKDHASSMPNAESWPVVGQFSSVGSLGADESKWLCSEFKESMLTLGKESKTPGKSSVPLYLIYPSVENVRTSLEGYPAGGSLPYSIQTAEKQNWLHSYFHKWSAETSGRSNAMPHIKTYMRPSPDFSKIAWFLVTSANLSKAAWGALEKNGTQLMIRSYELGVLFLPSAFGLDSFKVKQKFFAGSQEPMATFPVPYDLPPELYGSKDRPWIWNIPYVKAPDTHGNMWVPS
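Here, a 5' biotin and 3' phosphotyrosine-FITC DNA oligonucleotide reports Tdp1 activity: intact substrate bridges AlphaScreen beads, while cleavage leaves a 3' phosphate and drops signal. All incubations at room temperature.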
APE1 inh – blocks human APE1 abasic DNA cleavage | recombinant APE1, TAMRA/BHQ-2 abasic DNA cleavage fluorescence | Potency, µM (titrated, usually from 65.8 µM), most hits filed as inhibitors | 350,000 tested, 0.35% active; also: nearly all actives have a fitted effect of over 55% in size
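Readout is kinetic fluorescence (ex 525, em 598 nm) from cleavage of 50 nM TAMRA/BHQ-2 THF abasic duplex by 0.75 nM APE1, compound added 15 min beforehand at RT.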
RECQ1 inh – RECQ1 (human) helicase inhibition; P46063; RECQ1 DNA unwinding, red fluorescence kinetic read; Potency, µM (doses to about 57.3 µM), most hits filed as inhibitors; 240,000 tested, 0.54% active; AID 2549; also: nearly all actives have a fitted effect of over 30% in size
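50 nM RECQ1T1 preincubated 15 min with compound in Tris pH 8.0 buffer with MgCl2, DTT, Tween-20 and 2.5 ug/ml poly(dI-dC); started with 200 nM TAMRA/BHQ-2 forked duplex and 2 mM ATP. Unwinding read as fluorescence (525/598 nm), two reads 2 h apart.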
KDM4E inh – blocks human JMJD2E demethylase activity; B2RXH2; Potency, µM (highest dose often 57.1 µM), actives largely listed as inhibitors; 230,000 tested, 1.6% active; JMJD2E catalytic domain, FDH-coupled NADH fluorescence (FDH is formaldehyde dehydrogenase); also: nearly all actives have a fitted effect of over 50% in size
Numbers stand for hits; i = inactive; ? = inconclusive; nt = not tested or not shown; [ ] = another dose, or the depositor's remark. Only a selection was taken, and hits are over-represented in it overall. Unless noted, calls follow the shape of the dose curve; as a rule, active = well fitted curve in the direction sought with a large enough effect; inconclusive = small, poorly fitted or top-dose-only effect, or another doubt; inactive = no such curve, though single readings can be large; an effect the other way counts as inactive or inconclusive.

SMILES	L3MBTL1 inh	BLM inh	TDP1 block	APE1 inh	RECQ1 inh	KDM4E inh
CC[C@H](C)[C@H]1O[C@]2(CC[C@@H]1C)C[C@@H]1C[C@@H](C/C=C(\C)[C@@H](O[C@H]3C[C@H](OC)[C@@H](O[C@H]4C[C@H](OC)[C@@H](O)[C@H](C)O4)[C@H](C)O3)[C@@H](C)/C=C/C=C3\CO[C@@H]4[C@H](O)C(C)=C[C@@H](C(=O)O1)[C@]34O)O2	nt	nt	nt	i	nt	nt
CSc1nsc(/C=C/Nc2ccc(O)cc2C)c1C#N	i	i	i	?	?	12.6µM
CSc1ccc(/C=N/Nc2cccc(C(=O)O)c2)cc1	5.01µM	i	1.12µM	2.24µM	31.6µM	?
CCCC1=NN2C(=N)/C(=C\c3cc(C)n(Cc4ccccc4)c3C)C(=O)N=C2S1	i	i	i	i	i	?
Cc1cccc2cc(CN(Cc3ccco3)C(c3nnnn3CCc3ccccc3)C(C)C)c(=O)[nH]c12 (centres undefined)	i	i	i	i	i	18µM
CC(C)C(=O)NC(c1ccc(Cl)cc1Cl)c1ccc2cccnc2c1O (centres undefined)	i[2.29 µM]	i	nt	i	nt	nt
COc1ccc(CNC(=O)Cn2c(=O)nc(-c3ccccc3F)c3cc(Cl)ccc32)cc1OC	nt	i	i	nt	nt	nt
Nc1ccc2nc3c(=O)n(CCc4ccccc4)c(=O)[nH]c3nc2c1	nt	i	i	i	i	1.78µM
CCNc1ccc(Br)cc(C(=O)/C=C/c2c(Cl)cccc2Cl)c1=O	8.9µM	?	i	?	i	?
CC#CCN1c2ccccc2[C@]23C[C@@H](C(=O)OC)N(C(=O)CC(C)C)C2=NC(C(=O)OC)=C(C(=O)OC)[C@H]13	nt	i[12.4 µM]	i[12.3 µM]	i[12.4 µM]	i[11.5 µM]	i[11.4 µM]
Cc1ccc(S(=O)(=O)C2CS(=O)(=O)CC2O)cc1 (centres undefined)	nt	i	i	i	i	i
CC1(C)CC(=O)C(C=Nc2ccc(O)c(N=CC3=C(O)CC(C)(C)CC3=O)c2)=C(O)C1	i	i	i	i	i	3.2µM
O=C(Nc1nncs1)c1cc(-c2ccco2)nc2ccccc12	?	nt	nt	i	nt	nt
CC(C)C(NC(=O)C(CC(=O)O)NC(=O)C(CCCCN)NC(=O)C(N)CCCN=C(N)N)C(=O)NC(Cc1ccc(O)cc1)C(=O)O (centres undefined)	nt	i	nt	nt	nt	nt
CCN(CC)c1ccc(NC(=S)Nc2ccc(F)cc2)cc1	nt	i	i	i	i	8.9µM
COc1ccc2[nH]c(=O)c(CN(Cc3ccco3)C(c3nnnn3Cc3ccccc3)C(C)C)cc2c1 (centres undefined)	nt	i	i	i	i	?
O=S(=O)(c1ccc2c(c1)OCCO2)N1CCN(S(=O)(=O)c2cc(F)c(Br)cc2F)CC1	nt	nt	i	nt	nt	nt
COc1ccc2c(c1)OC(=O)CC2c1ccc2c(c1)OCO2 (centres undefined)	nt	i	i	i	i	nt
COc1cc(/C=N/NC(=O)c2cncc(Br)c2)cc([N+](=O)[O-])c1O	31.6µM	i	i	i	i	7.94µM
COc1ccc(NC(=O)C23CCC(C)(C(=O)O2)C3(C)C)cc1 (centres undefined)	nt	i	i	i	i	i
O=S(=O)(c1cccc(O)c1)N1CCN(S(=O)(=O)c2c(F)cccc2F)CC1	nt	nt	i	nt	nt	nt
O=C(N/N=C/c1cn(Cc2cccc(F)c2)c2ccccc12)c1cc(O)cc(O)c1	nt	i	0.63µM	1.5µM	nt	nt
CNc1ccc([N+](=O)[O-])cc1	i	nt	i	i	11µM	nt
CNCc1ccccc1Sc1ccc(O)c(O)c1	?	i	nt	32µM	?	14µM
COC(=O)c1ccc(COc2ccc(/C=N/Nc3cccc(C(=O)O)c3)cc2)cc1	25.1µM	i	39.8µM	?	i	i
SMILES	L3MBTL1 inh	BLM inh	TDP1 block	APE1 inh	RECQ1 inh	KDM4E inh
CCc1c(C)nc(SCc2nc(-c3ccccc3C)no2)[nH]c1=O	nt	i	i	nt	nt	nt
Cc1cc(C)nc(/N=c2/ssnc2Cl)c1	i	i	i	i	i	i
C=C(C)C(=O)NNc1ccccc1	i	i	i	i	i	14µM
O=C(Nc1cccc(Cl)c1)OCC#CCCl	nt	28µM	i	1.6µM	28µM	nt
COc1ccccc1-c1nn2c(-c3cc(C)[nH]n3)nnc2s1	nt	nt	i	nt	nt	nt
Cc1ccc(O)c(NC2=C(Cl)C(=O)N(Cc3ccccc3)C2=O)c1	?	i	i	i	i	22.4µM
Cc1ccc(CNc2ncc(N3CCCCC3)cn2)cc1	nt	nt	nt	i	nt	nt
NS(=O)(=O)c1cccc(C(=O)NC2CCSc3ccccc32)c1 (centres undefined)	nt	i	nt	i	nt	nt
O=c1cc(-c2ccccc2O)oc2cc(O)ccc12	nt	i	i	i	i	i
CC(=O)Nc1ccc(Nc2c3c4c(cccc4n(C)c2=O)C(=O)c2ccccc2-3)cc1	i	i	i	?	i	i
CC(NC1CCCCC1)C(=O)NN=C(c1ccccc1)c1ccccc1 (centres undefined)	i	i	nt	i	28µM	i
Oc1cccc(O)c1	nt	i	i	i	i	i
O=C(c1cc2cc([N+](=O)[O-])ccc2oc1=O)n1cccn1	40µM	i	i	i	i	i
S=c1[nH]nc(-c2ccc(Cl)cc2)n1/N=C/C=C/c1ccco1	28µM	?	i	?	?	?
CCC(CC)c1nnc(NC(=O)c2ccc(S(=O)(=O)N3CCc4ccccc4C3)cc2)s1	i	i	i	i	i	i
Cn1c(=O)c(N)c2c3c(c(Br)ccc31)C(=O)c1ccccc1-2	i	i	i	i	i	25.1µM
Brc1ccc(C2Nc3cccc4cccc(c34)N2)o1	i	i	?	?	?	3.2µM
CC1(C)C2CCC1(C)C(OCC[N+](C)(C)CC(=O)OC1CCCCC1)C2 (centres undefined)	i	i	i	i	i	i
COc1ccc(C2=Nn3c(nnc3-c3cccc(OC)c3OC)SC2)cc1	nt	i	i	i	i	nt
CCOc1ccc(NC(=S)Nc2ccc3nsnc3c2)cc1	i	4µM	i	i	i	i
CC(CS(=O)(=O)c1ccc2c(c1)NC(=O)CS2)C(=O)NCc1ccccc1Cl (centres undefined)	nt	i	8.9µM	?	nt	nt
CCCSS/C(CCO)=C(/C)N(C=O)Cc1cnc(C)nc1N	nt	i	nt	nt	nt	nt
O=[N+]([O-])c1ccc(Nc2ccccc2)c2nonc12	nt	i	nt	i	nt	nt
CCn1c(C)nc2cc(C(=O)NN=Cc3ccc([N+](=O)[O-])cc3)ccc21	i	nt	45µM	i	nt	nt
C[C@@H](C(=O)Nc1ccc2ccccc2c1)[C@@H]1C[C@@]1(C)[C@@H](NS(=O)(=O)c1ccc2ccccc2c1)c1ccccc1	nt	i	i	?	i	14µM
COc1ccc(O)c(/C=N/Nc2nc(Nc3ccccc3)nc(-n3nc(C)cc3C)n2)c1	?	i	i	i	i	14µM
Cc1ccc(S(=O)(=O)NC(=O)c2cccc(Br)c2)cc1	nt	i	i	i	nt	nt
CC(C)(C)C(=O)Nc1ccc2c(c1)C(=O)C(=O)c1ccccc1-2	nt	nt	i	nt	nt	nt
CCNc1ncc2nc(-c3ccccc3)c(=O)n(C)c2n1	nt	i	nt	i	i	nt
O=C(Nc1ccnn1C1CCN(Cc2ccc3nonc3c2)CC1)c1cccc(F)c1	nt	i	i	i	nt	nt
